Most compounds without a hit are left out; they make up all but 6.3% or so of the library.
TIM10 inh = inhibits growth of TIM10 yeast strain; hit rate 1.4% among 330,000; S. cerevisiae TIM10 strain growth, BacTiter-Glo luminescence, 24 h; inhibition, % at 10 µM;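 active means inhibition of 40% or more at the single tested concentration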;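 further: wild-type TIM10 isogenic control strain grown at permissive 25 °C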
Mdm2-MdmX inh = disrupts the human Mdm2-MdmX interaction; O15151+Q00987; SaOS-2 split-luciferase Mdm2/MdmX complementation, luminescence; inhibition, % at 8 µM; hit rate 3% among 330,000; AID 485346;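 active means inhibition of at least 50% at 8 µM in the primary screen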
Target sequence (O15151 whole entry, looked up): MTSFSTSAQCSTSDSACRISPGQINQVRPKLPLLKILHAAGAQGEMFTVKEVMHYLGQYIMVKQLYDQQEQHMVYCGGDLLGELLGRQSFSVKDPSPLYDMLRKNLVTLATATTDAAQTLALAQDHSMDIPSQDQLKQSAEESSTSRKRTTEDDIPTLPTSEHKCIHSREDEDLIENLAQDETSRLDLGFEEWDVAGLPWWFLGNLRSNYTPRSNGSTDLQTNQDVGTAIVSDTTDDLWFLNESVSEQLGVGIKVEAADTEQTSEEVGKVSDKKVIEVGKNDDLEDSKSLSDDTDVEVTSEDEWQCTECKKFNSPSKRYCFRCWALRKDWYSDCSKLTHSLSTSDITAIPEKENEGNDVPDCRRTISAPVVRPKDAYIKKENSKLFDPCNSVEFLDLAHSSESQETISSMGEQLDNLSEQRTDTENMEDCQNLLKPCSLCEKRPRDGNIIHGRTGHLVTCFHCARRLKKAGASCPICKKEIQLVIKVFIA
Target sequence (Q00987 whole entry, looked up): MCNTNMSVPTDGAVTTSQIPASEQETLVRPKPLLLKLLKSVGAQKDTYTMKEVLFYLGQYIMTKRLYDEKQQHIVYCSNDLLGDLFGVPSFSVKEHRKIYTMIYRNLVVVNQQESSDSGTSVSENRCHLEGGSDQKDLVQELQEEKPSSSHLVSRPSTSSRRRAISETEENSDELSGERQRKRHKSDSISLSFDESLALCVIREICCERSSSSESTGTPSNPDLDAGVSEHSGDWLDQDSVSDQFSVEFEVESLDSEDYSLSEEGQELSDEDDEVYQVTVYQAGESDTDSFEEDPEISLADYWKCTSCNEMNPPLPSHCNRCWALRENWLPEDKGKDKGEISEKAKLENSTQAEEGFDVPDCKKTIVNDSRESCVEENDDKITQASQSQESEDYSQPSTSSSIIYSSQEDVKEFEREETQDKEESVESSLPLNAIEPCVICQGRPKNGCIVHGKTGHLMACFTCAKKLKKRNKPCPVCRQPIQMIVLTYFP
tim10-1 inh = inhibits growth of tim10-1 mutant yeast | S. cerevisiae tim10-1 ts strain growth, BacTiter-Glo, 24 h | inhibition, % at 20 µM | hit rate 2.2% among 330,000;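 active means inhibition of at least 40%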;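 further: mutant grown at 25 °C; 0% = DMSO wells with yeast and 100% = wells holding no yeast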
tim23-1 inh = inhibits growth of tim23-1 mutant yeast | S. cerevisiae tim23-1 growth, BacTiter-Glo luminescence, 24 h | inhibition, % at 20 µM | hit rate 1.3% among 330,000;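 active means growth inhibition of the mutant yeast at or above 50%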;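 further: temperature-sensitive mutant grown at 25 °C; plate controls were DMSO-treated mutant yeast for no effect and medium wells lacking yeast for full effect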
MPTP block = permeability transition pore inhibition | AID 602449 | isolated mouse mitochondria, Ca2+ swelling absorbance, 30 min | inhibition, % at 10 µM | hit rate 1.4% among 360,000;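 active means inhibition of 50% or more, scaled per plate between neutral and stimulator controls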;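 further: 0% = DMSO wells given calcium and 100% = 1 mM EGTA wells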
tim10-1 confirm = tim10-1 yeast growth inhibition, confirmed; S. cerevisiae tim10-1 ts strain growth, BacTiter-Glo, 24 h; AID 463213; inhibition, % at 20 µM; shares compounds with tim10-1 inh; hit rate 56% among 7,400;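 active means inhibition of yeast growth at or above a set limit in either of two repeat tests at 20 µM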;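 further: tim10-1 mutant grown at permissive 25 °C to find synthetic lethal compounds; 0% = DMSO yeast wells and 100% = medium wells without yeast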
* marks the source's active call; other numbers are inactive results; · = no result given; ! = not active in a repeat.

SMILES	TIM10 inh	Mdm2-MdmX inh	tim10-1 inh	tim23-1 inh	MPTP block	tim10-1 confirm
O=C(CCN1CCc2ccccc2CC1)c1ccc2c(c1)OCCO2	24.3	16.0	78.7*	13.8	0.1	22.2
c1ccc2c(c1)CC(N1CCCCC1)c1ccccc1S2 (stereo unspecified)	0.6	22.5	5.4	2.8	-1.6	·
C=CC(=O)Oc1ccc(N2Cc3ccccc3C2=O)cc1	3.5	-3.5	59.5*	21.2	3.3	67.7*
Cc1nc(N)sc1-c1csc(Nc2ccccn2)n1	·	·	·	·	-0.8	·
Cc1cc(C)n(CCc2nc(-c3cc4ccccc4o3)cs2)n1	23.1	-0.1	42.7*	42.9	6.3	29.6
CCCCCc1ccc(OCCOCCn2c[n+](C)c3ccccc32)c(CCCCC)c1	·	·	·	·	48.4	·
Cc1ccc(-n2nc3cc(C)c(N)cc3n2)cc1	24.4	-188.4	40.9*	20.9	-4.6	19.6
CCN(CC)S(=O)(=O)c1ccc(N2CCCC2)c(NS(=O)(=O)c2ccc(F)cc2)c1	3.7	5.2	40.2*	27.8	1.0	15.8
CCOC(=O)c1ccc(NC(=O)c2cccc3c2C(=O)N(CC2CCCO2)C3)cc1 (stereo unspecified)	17.9	4.4	47.0*	35.9	-0.3	43.3*
O=C(NCCCN1CCOCC1)c1ccc(/C=C2\Oc3ccccc3N(Cc3ccccc3F)C2=O)cc1	9.0	47.8	46.5*	42.0	0.5	11.9
CCc1ccccc1OCC(=O)Nc1cccc(S(=O)(=O)N2CCCC2)c1	15.4	-9.9	41.7*	30.2	0.3	26.5
O=C(Nc1nnc(-c2ccccn2)o1)c1ccc(Br)cc1	14.3	20.2	46.1*	29.4	-2.6	28.6
Cc1ccc2nc(C)c(C(=O)N/N=C/c3cccc([N+](=O)[O-])c3)cc2c1	39.8	-18.8	46.8*	29.8	-0.6	44.5*
COC1OC2COC(c3ccccc3)OC2C(O)C1N (stereo unspecified)	·	·	·	·	-1.3	·
CN1CCCCC1(C)C(=O)NCc1cc(Cl)ccc1F (stereo unspecified)	·	·	·	·	-1.6	·
COC(=O)Sc1nc(N2CCOCC2)c2c(c1C#N)CC(C)(C)OC2	38.8	6.0	45.4*	5.7	2.2	31.4*
CCOC(=O)c1cc(NC(=O)Nc2ccccc2OC)c(C)nc1C	20.2	-16.1	41.1*	10.9	0.0	21.6
COc1ccc(NCc2ccc([N+](=O)[O-])s2)c(OC)c1	·	·	·	·	0.6	·
CC(=O)C1=CCC(c2cccc3ccccc23)N(S(=O)(=O)c2ccc(C)cc2)C1 (stereo unspecified)	·	·	·	·	-0.7	·
CN(C)CCN(C(=O)c1cccc2ccccc12)c1nc2cc3c(cc2s1)OCO3	26.2	15.2	45.3*	28.0	1.1	-0.9
COc1ccc(-c2csc(NC(=O)c3ccc(S(=O)(=O)N4CCc5ccccc5C4)cc3)n2)cc1	8.9	30.8	19.5	7.8	1.8	·
CC1CCN(C(=O)c2ccc3c(c2NCCO)C(=O)c2ccccc2C3=O)CC1	22.5	41.6	42.1*	39.9	6.5	27.8
CC1CN(CCN2CC(C)N(C=O)CC2C)C(C)CN1C=O (stereo unspecified)	·	·	·	·	-0.6	·
C[C@H](CO)N1C[C@H](C)[C@@H](CN(C)S(=O)(=O)c2ccccc2)OCc2cnnn2CCCC1=O	·	·	·	·	1.1	·
CC1CCN(C(=O)CCc2ccc(Oc3cc([N+](=O)[O-])cc([N+](=O)[O-])c3)cc2)CC1	29.1	-11.5	51.0*	45.8	7.6	40.6*
SMILES	TIM10 inh	Mdm2-MdmX inh	tim10-1 inh	tim23-1 inh	MPTP block	tim10-1 confirm
CCOc1ccccc1N1CCN(C(=S)NCc2ccccc2)CC1	13.5	16.7	43.8*	35.9	-1.7	19.1
CCNC(=O)C1(C)CCN(C(=O)c2ccc(OC(F)F)cc2)C1 (stereo unspecified)	·	·	·	·	1.1	·
Fc1ccc(Cn2nnnc2C(c2ccc(Cl)cc2)N2CCSCC2)cc1 (stereo unspecified)	39.8	18.7	41.9*	35.3	3.0	31.2
CC1(C)CC(=O)C(C2C3=C(CC(C)(C)CC3=O)Oc3ccccc32)C(=O)C1 (stereo unspecified)	20.8	-0.4	10.6	41.1	1.8	·
CN(C)S(=O)(=O)c1cccc(NC(=O)COc2cccc3ccccc23)c1	16.0	23.1	41.1*	30.0	-0.5	32.7*
Cc1cccc(C)c1NC(=O)C1C(c2ccccc2)=Nc2ccccc2N1C(=O)c1cnccn1 (stereo unspecified)	·	·	·	·	0.0	·
Cc1ccc(S(=O)(=O)N(C(=O)c2ccncc2)c2ccc(OC(=O)c3ccncc3)c3ccccc23)c(C)c1	19.4	32.0	48.0*	45.7	-3.4	32.4*
COc1ccc2cc(CN(C)C(=O)CN3C(=O)NC4(CCCC4)C3=O)ccc2c1	·	·	·	·	-1.1	·
CC(C)(C)CC(=O)Nc1cc(S(=O)(=O)N2CCCCCC2)ccc1Cl	14.6	24.6	36.9	24.5	1.5	·
CSCCC(C(=O)NC(C)(C)C)n1c(-c2ccc3c(c2)OCO3)nc2ccccc21 (stereo unspecified)	·	·	·	·	1.2	·
Cc1nc2c(C)cccc2cc1C(=O)N/N=C/c1cccc([N+](=O)[O-])c1	32.2	26.1	31.2	32.2	0.1	·
C[C@@H]1CN([C@@H](C)CO)C(=O)CCCn2nncc2CO[C@@H]1CN(C)C(=O)CCC(F)(F)F	·	·	·	·	-0.7	·
COc1ccc(NC(=O)C2CCN(c3cc(C)nc(-c4ccccc4)n3)CC2)cc1	22.4	0.9	43.3*	38.2	0.2	29.6
COc1ccccc1NC(=O)C1CCCCN1S(=O)(=O)c1ccc(F)cc1 (stereo unspecified)	25.5	-21.5	35.0	28.5	2.2	·
COc1ccccc1N1CCN(C(=O)c2ccc(CSc3ccccc3)cc2)CC1	28.0	-17.1	40.1*	39.6	0.7	40.5*
O=C(c1ccc(CSc2ccccc2)cc1)N1CCN(c2ccccc2)CC1	6.6	-30.4	45.4*	31.5	1.5	40.4*
Cc1cccc(-n2c(SCC(=O)c3c(N)n(C4CC4)c(=O)[nH]c3=O)nnc2N2CCOCC2)c1	-2.7	-5.9	-7.4	-0.9	-1.5	·
O=C(O)Cc1sc(Nc2ccccc2)nc1-c1ccc(Cl)cc1	13.5	-57.2	40.4*	24.7	-1.6	23.1
COc1ccc(Cc2nc3ccc(C(=O)NCCc4ncccc4C)cc3o2)cc1OC	·	·	·	·	-0.1	·
CCCC(=O)Nc1nc2ccc(OCC)cc2s1	20.2	-88.9	42.2*	44.8	-1.0	21.2
Cc1ccc2nc(SCC(=O)c3c(N)n(C4CC4)c(=O)[nH]c3=O)[nH]c2c1	-3.8	6.6	-13.3	-10.3	0.1	·
CCCNC(=S)N1CCN(c2nc(C)nc3sc4c(c23)CCCC4)CC1	31.7	13.5	42.5*	25.7	-0.3	16.3
COc1ccc2c(c1)OC[C@H]1[C@H]2N2C(=O)c3cc(OC)ccc3NC(=O)[C@@]2(C)[C@H]1c1ccccc1	14.6	25.2	44.2*	17.7	-0.4	3.9
COc1ccc(-c2cccc(N3CCN(c4ccccn4)CC3)n2)cc1OC	·	·	·	·	0.3	·
C=CCNC(=S)N/N=C(\C)c1ccc(OC)cc1	20.3	-28.0	41.0*	6.7	1.3	13.6

Assay outcomes as filed in PubChem.
